# The list is not random: actives were taken first. Their share in the collection is about 2.8%.
# LDHA inh: qHTS assay for inhibitors of human lactate dehydrogenase. activity change, % (values are at about 110 or 230 µM). purified LDHA, NADH/diaphorase-resazurin fluorescence; stronger effect = lower value. L-lactate dehydrogenase A chain (Homo sapiens), P00338. 480,000 compounds, 0.15% hits; in the data active means activity change below about -30%; inconclusive means mostly about -25% to -30%
#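 Human LDH5 at 2 nM final in Tris HCl pH 7.4 with 0.06 mM NADH and 0.2 mM pyruvate, reacted 5 minutes at room temperature. Remaining NADH coupled via diaphorase/resazurin; resorufin fluorescence read at 0 and 20 minutes, normalized to enzyme-free and DMSO wells.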
# D3 ag: qHTS of D3 Dopamine Receptor Agonist: qHTS; AID 652048, 2013; D(3) dopamine receptor (Homo sapiens), P35462; max activation, %; 410,000 compounds, 0.58% hits; D3R DiscoveRx beta-arrestin cells, luminescence, 90 min; in the data active means max activation above about 30%
#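 Agonist mode: compounds and dopamine controls were applied to plated cells for 90 min at 37 degrees C after an overnight attachment at 1500 cells/well. Luminescent read-out followed 30 - 60 minutes at room temperature with DiscoveRx detection reagent.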
# RGS4 inhibitor: Inhibitors of Regulator of G Protein Signaling (RGS) 4: qHTS | Regulator of G-protein signaling 4 (Homo sapiens), P49798 | Transcreener GDP fluorescence polarization, RGS4-accelerated GTP hydrolysis | Potency, µM (highest dose often 114 µM), hits mostly inhibitors | 390,000 compounds, 0.039% hits | AID 504845, 2011; active means well fitted inhibition curve with a large enough effect; inconclusive means small, poorly fitted or top-dose-only effect; inactive means no such curve, though single readings can be large or run the other way; further: nearly all actives have a fitted effect of over 75% in size
# Target sequence (P49798 whole entry, looked up): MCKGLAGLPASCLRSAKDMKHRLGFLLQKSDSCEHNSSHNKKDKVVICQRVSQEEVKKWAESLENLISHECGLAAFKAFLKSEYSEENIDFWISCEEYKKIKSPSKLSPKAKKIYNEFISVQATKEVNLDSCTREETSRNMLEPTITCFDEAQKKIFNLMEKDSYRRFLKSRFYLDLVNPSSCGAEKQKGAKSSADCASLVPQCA
#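 MLSMR compounds (23 nl, pin-transferred) preincubated 10 min at room temperature with a 500nM (2x) first reagent, then RGS4 at 900nM (2x) plus Transcreener GDP mix added; fluorescence polarization (620/688 nm) read before and after 90 min at 30 °C.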
# PI4K2A block: qHTS for small molecular inhibitors of PI4K2A. Phosphatidylinositol 4-kinase type 2-alpha (Homo sapiens), Q9BTU6. purified PI4K2A, ADP-Glo luminescence, 1 h; stronger effect = lower value. activity change, negative = inhibition, % at 76.9 µM. 420,000 compounds, 0.13% hits. AID 1346378, 2018; in the data active means activity change below about -50%; inconclusive means mostly about -30% to -49%
# Target sequence (Q9BTU6 whole entry, looked up): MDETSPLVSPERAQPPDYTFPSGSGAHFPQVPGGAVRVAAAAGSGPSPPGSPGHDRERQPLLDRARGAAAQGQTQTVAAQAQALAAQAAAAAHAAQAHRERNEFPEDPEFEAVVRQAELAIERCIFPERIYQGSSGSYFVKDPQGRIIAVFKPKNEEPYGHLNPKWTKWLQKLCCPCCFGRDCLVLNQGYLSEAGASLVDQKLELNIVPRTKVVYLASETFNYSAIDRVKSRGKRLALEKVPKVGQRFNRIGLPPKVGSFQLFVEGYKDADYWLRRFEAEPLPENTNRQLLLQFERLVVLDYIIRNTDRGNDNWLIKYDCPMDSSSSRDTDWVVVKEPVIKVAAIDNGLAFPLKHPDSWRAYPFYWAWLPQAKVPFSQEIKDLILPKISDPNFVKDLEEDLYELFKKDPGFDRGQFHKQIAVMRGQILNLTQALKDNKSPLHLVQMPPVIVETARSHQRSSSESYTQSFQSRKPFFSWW
#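 In this quantitative HTS, ADP production by PI4K2A was quantified luminescently after 1 h at ambient temperature; 100 microM adenosine served as plate-quality control.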
# Akt phos inh: HTS Assay for Inhibitors of Akt Phophorylation: Primary Screen; Neuro2A IGF-stimulated pAkt S473 HTRF, 20 min; stronger effect = lower value; activity change, % for hits at 50 µM; 360,000 compounds, 0.32% hits; in the data active means activity change below about -80%; inconclusive means mostly about -51% to -80%
#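 Single-point screen (50 µM final compound) in Neuro2A cells stimulated 20 min with 6 nM IGF at 37 deg C. After lysis, Ser473-phosphorylated Akt read by HTRF (ex 330 nm, em 615/665 nm) as the 665/615 ratio.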
# DRD3 antagonist: qHTS of D3 Dopamine Receptor Antagonist: qHTS; max response, negative = inhibition, %; D3R cells, DiscoveRx beta-arrestin luminescence, antagonist mode; stronger effect = lower value; 360,000 compounds, 2.5% hits; D(3) dopamine receptor (Homo sapiens), P35462; in the data active means max response below about -50%; inconclusive means no clear call, values can overlap the other calls
#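 Cells plated overnight at 1500 cells/well, then exposed to library compounds with dopamine controls for 90 minutes at 37 degrees C. DiscoveRx reagent added for 30–60 minutes at room temperature; luminescence read, quantitative HTS format.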
# Hits are given with their value; . = inactive; ? = inconclusive; / = no result shown; ! = not confirmed by another sample; [ ] = dose if it differs, or a comment.
SMILES,LDHA inh,D3 ag,RGS4 inhibitor,PI4K2A block,Akt phos inh,DRD3 antagonist
Cn1nc(C(F)(F)F)cc1C(=O)NC1CCCCCC1,.,40.4,.,.,.,.
CCC(c1nnnn1C1CCCC1)N1CCN(C/C=C/c2ccccc2)CC1 (centres undefined),.,.,/,.,.,-60.8
CC(C)CNC(=O)NC(=O)CSc1nc2ccccc2c(=O)n1-c1ccccc1F,.,/,/,/,/,/
Cn1c(=O)oc2cc(S(=O)(=O)Nc3cccc([N+](=O)[O-])c3)ccc21,.,.,.,.,.,-88
OCCC1CN(CCCc2ccccc2)CCN1Cc1ccccc1 (centres undefined),.,.,.,.,.,-82.0
O=C(c1ccsc1)N(Cc1ccco1)C1CC1,.,/,/,/,/,/
COc1ccc(N2CCN(c3ncnc4scc(-c5ccccc5)c34)CC2)cc1,.,31,.,.,.,.
FC(F)(F)Oc1ccccc1C(c1nnnn1-c1ccc2c(c1)OCCO2)N1CCN(C/C=C/c2ccccc2)CC1 (centres undefined),.,.,/,.,.,-57
O=C(NCC#Cc1cccc(C(F)(F)F)c1)c1ccc(=O)[nH]c1,.,/,/,/,/,/
CCOC(=O)C1CCCN(CCC(=O)Nc2ccc3c(c2)CCC3)C1 (centres undefined),.,.,.,.,.,-56
COc1cc(C#CC#CCN2CCCCC2)ccc1O,.,.,.,.,/,-116.3
CCCN(CCC)c1nc(N)nc(-c2cc(Cl)ccc2OC)n1,.,.,.[11.4 µM],.,.,.
c1ccc(-c2nnc(CN3CCN(C(c4ccccc4)c4ccccc4)CC3)o2)cc1,.,.,.,.,.,-56
Cc1cccc(OCCN(C)C(=O)COc2ccc3c(C)cc(=O)oc3c2)c1,.,/,/,/,/,/
CC(=O)Nc1ccc(NC(=O)c2cccc(Oc3ccccc3)c2)cc1,.,.,.,.,.,-51
COc1cc(-c2nc3ccccn3c2Nc2ccc3c(c2)OCO3)cc(OC)c1O,.,/,/,/,/,/
COc1ccc(OCCCCN(C)Cc2ccccc2)cc1,.,.,.,.,.,.
COc1ccc(C(=O)Nc2nc(-c3ccc([N+](=O)[O-])cc3)c(-c3ccc(OC)cc3)s2)cc1,.,.,.,.,.,-52
O=C(CNS(=O)(=O)c1ccccc1)NCc1ccccn1,.,.,.,.,.,-51
CC(C)N1CCCC(CNC(=O)CCc2c[nH]c3ccccc23)C1 (centres undefined),.,/,/,/,/,/
CCC1(O)CC(C)N(C)CC1C (centres undefined),.,/,/,/,/,/
COc1ccc(C(=O)/C=C/Sc2nc3ccccc3o2)cc1,.,.,.,.,.,-104.7
COc1ccccc1-c1cc(C(F)(F)F)nc(S(=O)(=O)CCCC(=O)Nc2ccccc2F)n1,.,.,.,.,/,/
COc1ccccc1N(CC(=O)Nc1c(C)n(C)n(-c2ccccc2)c1=O)S(=O)(=O)c1ccc(C)cc1,.,.,.,.,.,.
O=[N+]([O-])c1ccccc1/C=N/n1c(-c2cccnc2)n[nH]c1=S,.,.,.,.,.,-85.5
SMILES,LDHA inh,D3 ag,RGS4 inhibitor,PI4K2A block,Akt phos inh,DRD3 antagonist
CCOC(=O)C1CCCN(Cc2ccc(OC)c(OCc3ccccc3)c2)C1 (centres undefined),.,.,.,.,.,-84
Cc1ccc(CNc2oc(-c3ccccc3F)nc2C#N)cc1,.,/,/,/,/,/
COc1ccc(OCCOCCN2CCc3ccccc3C2)cc1,.,.,.,.,/,-51
CSc1nc(N2CCOCC2)c2c3c(sc2n1)CCC3,.,.,.,.,.,-65.1
CNC(=O)/C(C#N)=C/c1c(N2CCN(c3cccc(Cl)c3)CC2)nc2c(C)cccn2c1=O,.,.,.,.,.,-57
Fc1ccc(NC(=S)NCCc2ccccn2)cc1Cl,.,/,/,/,/,/
OCCNCCOCCOc1ccccc1-c1ccccc1,.,.,.,.,.,.
COc1ccc(-c2noc(CCCC(=O)NCC3CCCO3)n2)cc1 (centres undefined),.,.,.,.,.,.
COCc1ccc(C(=O)N2CCCC(N(C)Cc3ccccc3)C2)s1 (centres undefined),.,.,.,.,.,.
Cc1cc(C)cc(NC(=O)CSc2nc(N)c(NC(=O)c3cccs3)c(=O)[nH]2)c1,-32,.,.,.,.,.
COc1cccc(CNC(=O)c2ncoc2-c2cccc(Cl)c2)c1,.,/,/,/,/,/
O=C(NCc1ccc(Cl)nc1)c1ccc2sc([C@@H]3O[C@H](CO)[C@H](O)[C@H](O)[C@H]3O)nc2c1,.,.,/,.,.,.
FC(F)(F)c1cccc(-n2c(-c3ccc(Br)cc3)c[n+]3c2CCc2ccccc2-3)c1,.,/,/,/,/,/
CNc1ccc(C=C2C=Cc3ccccc32)cc1,.,.,.,.,.,.
N#Cc1nc(-c2ccc(F)cc2)oc1NCc1ccccc1Cl,.,/,/,/,/,/
CC(C)(C)OC(=O)C[C@@H]1C/C=C\C[C@@H](CC(=O)N(CCO)Cc2ccccc2)C(=O)N2CCC[C@@H]2COC1=O,.,35,.,.,.,.
CN1CCN(C(=O)/C(=C/c2ccccc2)c2ccccc2)CC1,.,.,.,.,.,-59
CCCCCN(Cc1ccc(F)cc1)C(=O)Nc1ccc(N(C)C)nc1,.,/,/,/,/,/
N#CCCSc1sc(=S)sc1SCc1cc(C(F)(F)F)cc(C(F)(F)F)c1,.,/,/,/,/,/
Cc1ccc(N=C2C(=O)Nc3ccc(Br)cc32)cc1,.,.,.,.,.,-67.2
C=CC(=O)NC(NC(=O)C=C)c1ccccc1,.,/,/,/,/,/
Cc1ccc(C(=O)NC2C3CC4CC(C3)CC2C4)c(Cl)c1 (centres undefined),.,/,/,/,/,/
OC(CNC1CCCCC1)CON=C1CCSc2c(Cl)cccc21 (centres undefined),.,.,/,.,.,-66.3
CCc1cc(C(=O)NCC(c2ccco2)N2CCCCC2)sc1C (centres undefined),.,.,.,.,.,-59.4
COC(=O)c1sccc1NC(=O)CSc1ccccc1NS(=O)(=O)c1ccc(Cl)cc1,.,.,.,.,.,-59.3

# High-throughput results from PubChem.
